Measurements taken from PubChem BioAssay AID2147 (National Center for Advancing Translational Sciences (NCATS), 2009).
Where “and” joins values, the source holds several entries; their conditions need not be identical. Identical values can stand only once. Among all 230,000 compounds or so, about 3,600 (1.6%) were called active. Not shown: some 15% with an inconclusive outcome. Calls follow the shape of the dose curve; as a rule, active = well fitted inhibition curve with a large enough effect (not every such curve was filed as active); inconclusive = small, poorly fitted or top-dose-only effect, or another doubt; inactive = no such curve, though single readings can be large or run the other way. Only a selection was taken, and actives are over-represented in it overall. The source holds several records for some structures; these can differ, active in one and inactive in another.

molecular target: Lysine-specific demethylase 4E (Homo sapiens) (UniProt B2RXH2); test: qHTS Assay for Inhibitors of Human Jumonji Domain Containing 2E (JMJD2E); conditions: JMJD2E catalytic domain, FDH-coupled NADH fluorescence (FDH is formaldehyde dehydrogenase); series mostly up to 57.1 µM; activity change, negative = inhibition: at the top concentration
Sequence (B2RXH2 1-337 limits assumed): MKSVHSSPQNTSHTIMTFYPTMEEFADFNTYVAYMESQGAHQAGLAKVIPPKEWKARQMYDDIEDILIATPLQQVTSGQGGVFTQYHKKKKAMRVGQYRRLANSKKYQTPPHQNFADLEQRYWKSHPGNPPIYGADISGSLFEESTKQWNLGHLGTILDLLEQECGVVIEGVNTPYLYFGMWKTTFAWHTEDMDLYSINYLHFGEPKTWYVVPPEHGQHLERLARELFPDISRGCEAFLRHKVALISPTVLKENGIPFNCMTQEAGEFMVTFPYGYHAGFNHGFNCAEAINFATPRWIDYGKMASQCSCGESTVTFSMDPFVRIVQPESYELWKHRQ
Also: nearly all actives have a fitted effect of over 50% in size.
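For activity change, negative = inhibition in this document: 0% = wells with enzyme and -100% = buffer wells without enzyme.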
Potency is read from the fitted curve at half-maximal effect.

SMILES	activity change, negative = inhibition	Potency
O=C(COc1ccc([N+](=O)[O-])cc1Cl)Nn1cnnc1	-3.14% (inactive)	
COc1ccc(CN2C(=O)C(C)S/C2=N/N=C/c2ccco2)cc1 (centres undefined)	8.02% (inactive)	
COc1ccccc1NC(=S)N1CCN(C(c2ccccc2)c2ccccc2)CC1	12.1% (inactive)	
C=CCN(C(=O)Nc1ccc2c(c1)nc(C)n2C)c1ccccc1	1.69% (inactive)	
Cc1cc(OCCCCOc2ccc(C#N)cc2)ccc1[N+](=O)[O-]	-10.5% (inactive)	
Cc1ccc(/C=N/NC(=O)CSc2nc3ccccc3o2)cc1	1.12% (inactive)	
CCCc1nc2ccccc2c(=O)n1/N=C/c1ccc(O)c(O)c1		12.6 µM (active)
O=c1cnnc(Nc2ccccc2)[nH]1	3.57% (inactive)	
Oc1c(C=Nc2cccc3nsnc23)ccc2ccccc12	-9.64% (inactive)	
Oc1ccc2ccccc2c1C=Nc1ccccc1	-5.63% (inactive)	
CSc1nnnn1-c1c(C)cc(C)cc1C	-5.36% (inactive)	
NC(=O)COc1ccc2c3c(c(=O)oc2c1)CCCCC3	3.79% (inactive)	
CCc1cc(CNC(=O)CC2C(=O)NCCN2Cc2ccccc2C(F)(F)F)on1 (centres undefined)	-22.1% (inactive)	
O=c1[nH]c(=S)[nH]c2[nH]c(=S)[nH]c12		28.2 µM (active)
O=C(N/N=C\c1cc(Br)c(Br)o1)C1COc2ccccc2O1 (centres undefined)	-26.6% (inactive)	
O=C(Nc1ccc(N2CCN(C(=O)c3ccccc3)CC2)c(Cl)c1)c1ncn[nH]1	-12.6% (inactive)	
C/C(=C\c1ccco1)CN1CCC(N2CCC(C(=O)N3CCOCC3)CC2)CC1	0.474% (inactive)	
O=C(C[n+]1ccc2c(c1)nnn2-c1ccccc1)c1ccc(Cl)cc1	9.12% (inactive)	
CCOC(=O)NC(=O)/C(C#N)=C\c1ccccc1	8.09% (inactive)	
COC(=O)C1=C(C)OC(N)=C(C#N)C1c1cc(OC)ccc1OC (centres undefined)	2.33% (inactive)	
CCN(CC)CC1(O)CCN(C(=O)c2ccc(Cl)c(Cl)c2)CC1	-3.78% (inactive)	
CN(c1ccccn1)c1ncnc2[nH]ncc12	-4.74% (inactive)	
N/C(=N\OC(=O)Nc1ccccc1)c1ccno1	-3.04% (inactive)	
COc1ccccc1OCC(=O)O/N=C(\N)c1ccccn1	-4.76% (inactive)	
Oc1ccc(N=Nc2nccs2)c(O)c1		8.91 µM (active)
Cc1c(Cl)cccc1NC(=S)N(Cc1ccccc1)Cc1cccnc1	4.24% (inactive)	

SMILES	activity change, negative = inhibition	Potency
CC(=O)Nc1ccc(NC(=O)CSc2ncnc3c2cnn3Cc2ccccc2)cc1	0.598% (inactive)	
CCN1/C(=C\c2ccc3ccccc3[n+]2CC)Sc2cc(C)ccc21		1.41 µM (active)
C/C(=N\NC(=O)c1ccc(C)cc1)C1C(=O)c2ccccc2C1=O		25.1 µM (active)
CC(C)C1N=C2c3ccccc3N=C(SCC(=O)c3ccc(O)c(O)c3)N2C1=O (centres undefined)		25.1 µM (active)
Oc1ccc(CNc2ccccc2O)cc1		15.8 µM (active)
O=c1ccnc(Nc2ccc(Cl)cc2)[nH]1	3.06% (inactive)	
COc1ccc(NS(=O)(=O)c2ccc(O)c(C(=O)OCC(=O)NC3CCCCC3)c2)cc1	-4.29% (inactive)	
Nc1nc(Sc2ncccc2[N+](=O)[O-])n[nH]1	2.63% (inactive)	
COc1ccc(OC)c(-n2c(-c3ccn[nH]3)n[nH]c2=S)c1	3.77% (inactive)	
O=c1c(-c2ccc(Cl)cc2)[n+]([O-])c2ccccc2n1OCc1nc2ccccc2[nH]1	-4.14% (inactive)	
NC(=O)C1(C(N)=O)OC1c1ccc(Cl)cc1Cl (centres undefined)	0.802% (inactive)	
O=C(NCC(c1cccs1)N1CCOCC1)c1cc(-c2ccccn2)nc2ccccc12 (centres undefined)	-21.6% (inactive)	
CCN1/C(=C/c2ccc3ccc(C)cc3[n+]2CC)Sc2ccccc21	-7.04% (inactive)	
S=c1[nH]nc(Nc2ccccc2)s1		17.8 µM (active)
Cc1ccc(NC(=O)/C(=C\c2ccccc2)NC(=O)c2ccco2)cc1	8.1% (inactive)	
C=CCc1ccc(OCC(O)CN2CCN(Cc3ccccc3)CC2)c(OC)c1 (centres undefined)	-5.88% (inactive)	
Cc1cc(C)c(NC(=O)CS(=O)CC(=O)Nc2cccnc2)c(C)c1 (centres undefined)	-1.38% (inactive)	
CCNc1nc(NCC)nc(N/N=C/c2ccc(O)c(OC)c2)n1	-5.62% (inactive)	
COc1ccc(C2CC(=O)c3c(O)cc(OC4OC(COC5OC(C)C(O)C(O)C5O)C(O)C(O)C4O)cc3O2)cc1O (centres undefined)	2.92% (inactive)	
Cc1ccccc1OCC(O)CN1CCN(c2ccccn2)CC1 (centres undefined)	-7.16% (inactive)	
O=C(NNS(=O)(=O)c1ccccc1)c1cnn(-c2ccc(Cl)cc2)c1C(F)(F)F	8.91% (inactive)	
O=C(NCc1nnc(SCC(=O)N2CCC(Cc3ccccc3)CC2)o1)c1ccco1	6.12% (inactive)	
O=C(O)CCCCCCCCCC[n+]1ccccc1	-3.66% (inactive)	
NC(=O)COc1ccc(NC(=O)c2ccccc2-c2ccccc2)cc1	-9.16% (inactive)	
CC(C)(C)c1ccc(/C=C2\Oc3c(ccc(O)c3CN3CCN(CCO)CC3)C2=O)cc1		14.1 µM (active)
Cc1cc(=O)[nH]c(S)c1C#N		28.2 µM (active)

SMILES	activity change, negative = inhibition	Potency
CCCc1ccc(C(=O)[C@@H]2[C@@H](C(C)=O)N3c4ccc(F)cc4C=C[C@@H]3[C@@]23C(=O)Nc2ccccc23)cc1		14.1 µM (active)
Cc1nnc(SC(C(=O)c2ccccc2)c2ccccc2)[nH]c1=O (centres undefined)	-1.45% (inactive)	
CCOC(=O)COc1cc(O)c2c(=O)cc(-c3ccccc3)oc2c1	-17.6% (inactive)	
Nc1ccccc1Sc1ccc(C(F)(F)F)cc1[N+](=O)[O-]	-29.3% (inactive)	
CC(C)(C)C(=O)OCc1nc(-c2ccc(O)c(O)c2)cs1		12.6 µM (active)
S=c1nc2ccccc2c2nc(-c3cccnc3)[nH]n12	-7.81% (inactive)	
Cc1ccc(/C=N/NC(=O)C2=NNC(c3ccccc3)(c3ccccc3)C2)c(O)c1		10 µM (active)
c1ccc(Nc2n[nH]nc2-c2ccccc2)cc1	-1.65% (inactive)	
S=C(NCCc1ccccc1)N1CCCCC1	0.522% (inactive)	
Fc1ccc(N2CCN(Cc3cnc(Oc4ccc(Br)cc4)s3)CC2)cc1	-5.18% (inactive)	
CC(C)C[C@H](CO)Nc1nc(N(C)c2cccc(Cl)c2)c2ncn(C(C)C)c2n1	2.12% (inactive)	
O=[N+]([O-])c1ccc(C=Nc2ccc(Cl)cc2Cl)s1		22.4 µM (active)
O=C(CCS(=O)(=O)c1ccccc1Cl)Nc1ccc(S(=O)(=O)Nc2ncccn2)cc1	-0.745% (inactive)	
Oc1cc(O)c2c(c1)OC(c1ccc(O)c(O)c1)C(O)C2 (centres undefined)		11.2 µM (active)
CCOC(=O)N1CCN(C(=O)c2cn(C)c3ccc(S(=O)(=O)N4CCCC4)cc3c2=O)CC1	-0.344% (inactive)	
CCOc1ccc(NC(=O)CCC(=O)N/N=C/c2ccc([N+](=O)[O-])s2)cc1	-2.83% (inactive)	
CC(OC(=O)c1ccc(NS(=O)(=O)c2ccc3[nH]c(=O)[nH]c3c2)cc1)C(=O)Nc1cccc(Cl)c1Cl (centres undefined)	-4.34% (inactive)	
O=C1CSC(=S)N1/N=C/c1ccc(O)c([N+](=O)[O-])c1	-16.3% (inactive)	
COc1ccc(N2CCN(Cc3nnc(-c4ccccc4)o3)CC2)cc1	3.96% (inactive)	
CCN(CC)CCCN=C(N)N	6.35% (inactive)	
Cc1cccc(-n2cc(CN3CCN(C(=O)c4ncn[nH]4)CC3)c(-c3cccc(F)c3)n2)c1	8.66% (inactive)	
COc1c(O)cc2oc(-c3ccc(O)c(O)c3)cc(=O)c2c1O		10 µM (active)
O=C1CCN(C(=S)NCCc2ccccc2)CC1	2.72% (inactive)	
COc1ccccc1OCCNCC(O)COc1cccc2[nH]c3ccccc3c12 (centres undefined)		inactive and 25.1 µM (active)
COc1ccc(/C(O)=C2/C(=O)C(=O)N(CCCN(C)C)C2c2ccccc2)cc1OC (centres undefined)	-12.7% (inactive)	
CCn1c(SCC(=O)N/N=C/c2ccncc2)nc2ccccc21	3.37% (inactive)	

SMILES	activity change, negative = inhibition	Potency
O=c1[nH]c(CSc2ccccc2)nc2c1oc1ccccc12	-0.198% (inactive)	
CCNC(=O)c1c(O)c2cccc3c2n(c1=O)CC3		3.16 µM (active)
O=C(Nc1cccc(S(=O)(=O)NC2=NCCC2)c1)C1CCCCC1	3.5% (inactive)	
COC(=O)C1=C(N)Oc2cc(C)[nH]c(=O)c2C1c1ccc(Cl)cc1 (centres undefined)	8.59% (inactive)	
Cc1ccc(NNC(=O)c2c(F)cccc2Cl)cc1Cl	-12.8% (inactive)	
Oc1c(C(c2ccccn2)N2CCOCC2)ccc2cccnc12 (centres undefined)	-10.2% (inactive)	
C[C@@H]1O[C@@H](OC[C@H]2O[C@@H](Oc3c(-c4cccc(O)c4O)oc4cc(O)cc(O)c4c3=O)[C@H](O)[C@@H](O)[C@@H]2O)[C@H](O)[C@H](O)[C@H]1O		7.08 µM (active)
O=C(CCCN1C(=O)/C(=C/c2ccco2)SC1=S)Nc1ccccc1	-7.15% (inactive)	
CCc1ccc[n+](-c2nc([O-])sc2C=O)c1	1.47% (inactive)	
CCC1=C(C(=O)OC)C(c2cc(OC)ccc2OC)C(C#N)=C(N)O1 (centres undefined)	-0.399% (inactive)	
Cc1ccc(C(C[N+](=O)[O-])c2c(C)cc3ccccn23)cc1 (centres undefined)		25.1 µM (active)
Cc1ccc(CN2CCN(Cc3cn(C)nc3-c3ccccc3)CC2CCO)o1 (centres undefined)	-0.595% (inactive)	
COc1ccc(CCNS(=O)(=O)c2cccc3cccnc23)cc1OC	8.86% (inactive)	
CCOC(=O)N1CCN(C(=O)CSc2ccc(Cl)cc2)CC1	-1.41% (inactive)	
Cc1nc2cccnc2nc1C	1.81% (inactive)	
O=C1/C(=C/c2cccs2)SC(=S)N1C1CCS(=O)(=O)C1 (centres undefined)	1.93% (inactive)	
CC(C)OCCCNC(=O)c1ccc(C2SCC(=O)N2Cc2ccco2)cc1 (centres undefined)	-12.8% (inactive)	
CCOc1ccc(/C=N/NC(=O)CSc2ccccn2)cc1O	-4.84% (inactive)	
Cc1c(CCO)sc[n+]1CC(=O)OC12CC3CC(CC(C3)C1)C2	2.74% (inactive)	
CCOC(=O)N1CCN(C(c2cccnc2)c2ccc3cccnc3c2O)CC1 (centres undefined)		14.1 µM (active)
Cc1cc(N2CCN(c3ccccc3)CC2)nc(N2CCOCC2)n1	3.11% (inactive)	
COc1ccc2c(=O)cc(-c3ccccc3)oc2c1O	-1.03% (inactive)	
COc1ccc(Cc2nnc(N/N=C/c3ccccc3O)[nH]c2=O)cc1OC		6.31 µM (active)
CN1CCN(Cc2c(O)ccc3c2oc(=O)c2ccccc23)CC1	-8.15% (inactive)	
O=C(/C=C/c1ccc(Cl)c([N+](=O)[O-])c1)c1cccnc1	4.53% (inactive)	
COc1ccc(Cc2nnc(SC)[nH]c2=O)cc1	8.09% (inactive)	
